Where “and” joins values, the source holds several entries; their conditions need not be identical. Identical values can stand only once. About 83,000 compounds went through this panel and 20% of them were active in at least one assay; those are over-represented in the sample as a whole.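 Cells were grown in 96-well plates and exposed to the test compound at a single concentration for 48 hours; results are reported as percent growth, with values below 10 considered active.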 A number with no mark means an inactive call. Calls of active or inactive are those of the source.
Key:
Test in all cases: NCI-60 one-dose screen, 48 h (100 = growth as untreated, 0 = no growth, -100 = all killed)
Conditions in all cases: 10 µM unless noted
HCT-15 colon = system: HCT-15 colon
HT29 colon = system: HT29 colon
SNB-75 CNS = system: SNB-75 CNS
SNB-19 CNS = system: SNB-19 CNS
U251 CNS = system: U251 CNS
PC-3 prostate = system: PC-3 prostate
SK-MEL-5 melanoma = system: SK-MEL-5 melanoma
UACC-62 melanoma = system: UACC-62 melanoma
LOX IMVI melanoma = system: LOX IMVI melanoma
SK-MEL-28 melanoma = system: SK-MEL-28 melanoma
SK-MEL-2 melanoma = system: SK-MEL-2 melanoma
EKVX NSCLC = system: EKVX NSCLC
SN12C renal = system: SN12C renal
UO-31 renal = system: UO-31 renal
TK-10 renal = system: TK-10 renal
ACHN renal = system: ACHN renal
CAKI-1 renal = system: CAKI-1 renal
A498 renal = system: A498 renal
CCRF-CEM leukemia = system: CCRF-CEM leukemia
MOLT-4 leukemia = system: MOLT-4 leukemia

| SMILES | growth (HCT-15 colon) | growth (HT29 colon) | growth (SNB-75 CNS) | growth (SNB-19 CNS) | growth (U251 CNS) | growth (PC-3 prostate) | growth (SK-MEL-5 melanoma) | growth (UACC-62 melanoma) | growth (LOX IMVI melanoma) | growth (SK-MEL-28 melanoma) | growth (SK-MEL-2 melanoma) | growth (EKVX NSCLC) | growth (SN12C renal) | growth (UO-31 renal) | growth (TK-10 renal) | growth (ACHN renal) | growth (CAKI-1 renal) | growth (A498 renal) | growth (CCRF-CEM leukemia) | growth (MOLT-4 leukemia) |
| --- | --- | --- | --- | --- | --- | --- | --- | --- | --- | --- | --- | --- | --- | --- | --- | --- | --- | --- | --- | --- |
| Cc1ccc(-c2nc3nc(-c4ccc(Cl)cc4)nc(N4CCCNCC4)c3o2)cc1 | -81.5% (active) | -82.4% (active) | -10.4% (active) | -89.7% (active) | -86.9% (active) | -79.8% (active) | 92.8% | 95.6% | -83.2% (active) | 108% | 103% | 123% | -86% (active) | -78.7% (active) | 29.7% | -98.9% (active) | -92.3% (active) | 95.2% | -72.6% (active) | -71.2% (active) |
| COc1ccc(/C=C/C(=O)c2cc3c(N)c(C(=O)Nc4ccccc4)sc3nc2C)cc1 | 5.97% (active) | -3.68% (active) | 11.9% | 1.78% (active) | 1.52% (active) | 17.1% | 4.63% (active) | 22.9% | 2.65% (active) | 52% | 53.1% | 47% | 12.5% | 35.2% | 36.9% | 31.4% | 23.1% | 18.6% | 16.3% | 30.9% |
| CCOC(=O)c1cc2c(n1Cc1cc(OC)cc(OC)c1Br)-c1nc(NC(C)=O)sc1CCC2 | 83% | 63.3% | 65.7% | 83.9% | 63.3% | 22.1% | 82.1% | 67.3% | 80.3% | 98.6% | 82.6% | 58.6% | 77.5% | 51.8% | 94.4% | 91.2% | 67.3% | 55.8% | 56.3% | 46.7% |
| Oc1ccccc1C=Nc1ccc(N2CCN(c3ccccc3)CC2)cc1 | 99.8% | 99.5% | 79.9% | 107% | 99.9% | 77.8% | 97.2% | 95.4% | 98.5% | 109% | 102% | 113% | 102% | 86.3% | 93.8% | 72.9% | 91.9% | 98.6% | 62.2% | 93.5% |
| [2H]C([2H])([2H])Oc1cc(F)ccc1/C=C/C(=O)/C=C(/C=C/c1ccc(F)cc1OC([2H])([2H])[2H])OB(F)F | 25.3% | 32.4% | 81.1% | 56.9% | 31.7% | 43.8% | 30.6% | 20.9% | 2.12% (active) | 29.5% | 48% | 76.6% | 42.6% | 49.5% | 43.6% | 14.8% | 18.2% | 89% | 2.38% (active) | 1.25% (active) |
| N#CC1C(=O)c2ccccc2C1c1ccccc1 (stereo not given) | 101% and 95.5% | 114% and 110% | 89.5% and 93.2% | 97.1% and 98.5% | 98.6% and 99.8% | 111% and 116% | 96.8% and 103% | 100% and 101% | 91.5% and 98.1% | 107% and 117% | 103% | 103% | 101% and 98.5% | 74% and 84.6% | 109% and 106% | 108% and 103% | 92.2% and 93.6% | 128% and 99.1% | 98.2% and 94.2% | 80.4% and 83.3% |
| CC1=C2[C@@H](CC1)[C@]1(C)O[C@@](C(C)C)(C[C@H]1OC(=O)CO)[C@H]2OC(=O)C1CC1c1ccccc1 (stereo not given in full) | 96.8% | 75% | 102% | 88.5% | 79.6% | 62.6% | 95% | 53.3% | 77% | 114% | 75.8% | 93.8% | 61.5% | 54.2% | 88% | 43.1% | 74.1% | -20% (active) | 96.1% | 75.6% |

Source: PubChem BioAssay (NCI)
